For five molecules, displacement results are on record in PubChem BioAssay AID748 (Sanford-Burnham Center for Chemical Genomics, 2007).

The whole screen tested about 96,000 compounds, of which about 100 (0.1%) were called active. This is one part of a sample in which actives are shown more often than they occur. Potency and affinity values are given separately. A number with no mark means an inactive call.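 The calls were made as follows: active = displacement above 50% at 20 µM plus a fluorescence interference ratio under 1.5; inactive = the rest.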

The test concerns the target Bcl-2-like protein 10 (Homo sapiens) (UniProt Q9HD36). Nature of the test: displacers of TR3 peptide from Bcl-B, primary screen, selectivity assay for Bfl-1 inhibitor project, biochemical, fluorescence polarization, FITC-TR3 peptide (AID 748).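 Also: plate controls were wells without compound for no effect and wells lacking Bcl-B protein for full effect.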 Particulars: FP displacement of FITC-TR3 peptide from Bcl-B; at 20 µM; hits give high values. (In general: Polarisation of emitted light reports the rotation of a fluorescent probe.)
`ClC1=CCC2CN(CCN3CCCCC3)CC2C1` (stereo not given): the displacement was 67.7% (active). `COc1ccc(C(=O)C2(C)N(O)C(C)C(c3cccs3)=[N+]2[O-])cc1` (stereo not given): the displacement was -5.6%.

`O=c1cccc2n1CC1CC2CN(C(c2ccccc2)c2sc3ncnn3c2O)C1` (stereo not given): the displacement was -0.3%. As for `CCC(=NCC1CCCO1)c1c(O)n(-c2ccc(Cl)cc2)c(=O)[nH]c1=O` (stereo not given), the displacement is -1.5%. For `O=C1OCCN1P(=O)(c1ccccc1)c1ccccc1`, the displacement is -1.2%.
